Source: PubChem BioAssay (Tox21)
Inconclusive results are not listed. Active and inactive are the calls of the source. Calls follow the shape of the dose curve; as a rule, active = well fitted cell-killing curve with a large enough effect in the repeat runs; inconclusive = weak or mixed curves, or effect the other way; inactive = flat fitted curve, though single readings scatter.

Assay: qHTS assay to identify small molecule agonists of the sonic hedgehog signaling (Shh) pathway - cell viability counter screen (AID 1259366); also: nearly all actives have a fitted effect of over 50% in size
Settings: NIH/3T3 Gli1-Luc viability, CellTiter-Fluor, 24 h; series mostly up to 92.4 µM
Text: National Center for Advancing Translational Sciences [NCATS]
NIH Chemical Genomics Center [NCGC]
U.S. Environmental Protection Agency [EPA]
National Institutes of Environmental Health Sciences [NIEHS]
National Toxicology Program [NTP]
U.S. Food and Drug Administration [FDA]
The sonic hedgehog (Shh) pathway is essential for normal embryonic development. Dysregulation of the Shh pathway can cause severe developmental defects in organs. Therefore chemicals that interfere with the pathway are potential developmental toxicants. A cell line designated 3T3Gli1-Luc (DMB/OARSA/CFSAN/FDA, Laurel, MD), a NIH/3T3 derived clone containing stably integrated Gli1-Luc reporter is used to detect chemical interference of the Shh pathway, by changes in the expression of the firefly Luc gene under the control of the Gli1 transcriptional response element. This cell line was used to screen Tox21 libraries for identifying and prioritizing the potential developmental toxicants that interfere Shh pathway. The cytotoxicity of the compounds was tested in parallel by measuring the cell viability using CellTiter-Fluor assay system (Promega, Madison, WI) in the same wells.
Tox21 Assay Protocol Summary:
3T3 Gli1-Luc cells were dispensed at 2,000 per well in 5uL of culture medium into white solid bottom 1536-well plates (Greiner Bio-One, Monroe, NC) using a Multidrop Combi (Thermo Scientific, Waltham, MA) dispenser. The assay plates were incubated at 37 C and 5% CO2 for 4hr, and then 23nL of compounds dissolved in DMSO and positive control were transferred using a Pintool station (Wako, San Diego, CA). The assay plates were incubated at 37C and 5% CO2 for 24hr. For viability read, after 23hr of compound treatment, 1uL of CellTiter-Fluor reagent (Promega Corporation, Madison, WI) was added to each well of the assay plates using Flying Reagent Dispenser (FRD, Aurora Discovery, San Diego, CA) and incubated the assay plates at 37C for 1hr. The fluorescence signal was quantified using a ViewLux plate reader (Perkin Elmer, Shelton, CT).
% is scaled to controls: 0 for no effect and ±100 for the full control effect.

SMILES | outcome | viability change, negative = cytotoxic
COc1cc(OC)nc(O[C@H](C(=O)O)C(OC)(c2ccccc2)c2ccccc2)n1 | inactive | 
CC1=C(O)C(=O)C(C)O1 (stereo not given) | inactive | 
CC(=O)OCC(=O)Nc1cc(C#N)cc(NC(=O)COC(C)=O)c1Cl | inactive | 
CCOC(CN1CCN(CC(C)C(=O)c2ccccc2)CC1)c1ccccc1 (stereo not given) |  | -6.98% [at 19 µM] (inactive)
Nc1nc(-c2ccccc2)c(Br)c(=O)[nH]1 | inactive | 
O=Cc1cc2ccccc2o1 | inactive | 
CN(C)C(C)(C)CO | inactive | 
CN1CCOC(c2ccccc2)c2ccccc2C1 (stereo not given) | inactive | 
C[C@@H](O)C(=O)O | inactive | 
CO[C@@]1(NC(=O)Cc2cccs2)C(=O)N2C(C(=O)O)=C(COC(N)=O)CS[C@@H]21 | inactive | 
CCCCCCCCCCCCCCCCCC#N | inactive | 
CC(S)C(C)S (stereo not given) | inactive | 
OCC(O)CN1CCN(c2ccccc2)CC1 (stereo not given) | inactive | 
CC(C)Nc1ccccc1 | inactive | 
COc1ccc(CCO)cc1 | inactive | 
CCC(C)C(C)=O (stereo not given) | inactive | 
O=C(O)CNC(=O)CNC(=O)CNC(=O)CSC(=O)c1ccccc1 | inactive | 
O=C(O)c1cc2ccccc2nc1C(=O)O | inactive | 
OC[C@@H](O)C(O)[C@@H](O)CO (stereo not given in full) | inactive | 
CCOC(=O)CC1(C)OCC(C)O1 (stereo not given) | inactive | 

SMILES | outcome | viability change, negative = cytotoxic
CC1=C(C(=O)O)N2C(=O)[C@@H](NC(=O)[C@H](N)C3=CCC=CC3)[C@H]2SC1 | inactive | 
COC(=O)/C=C\C(=O)O | inactive | 
CC1OCCC1=O (stereo not given) | inactive | 
COC(=O)c1cc(Cl)cc(Cl)c1 | inactive | 
CCN(CC)CCN | inactive | 
COc1cc(/C=C/C(N)=O)cc(OC)c1OC | inactive | 
CC(C)COC(=O)c1ccccc1 | inactive | 
CCCCSCCCC | inactive | 
CC(C)OC(=O)OCOP(=O)(CO[C@H](C)Cn1cnc2c(N)ncnc21)OCOC(=O)OC(C)C | inactive | 
CCC/C=C(\C=O)CC | inactive | 
CC(=O)O[Si](C)(OC(C)=O)OC(C)=O | inactive | 
CCCCCCCCCOC(=O)CCCCC(=O)OCCCCCCC | inactive | 
CC(C)[C@H]1CC[C@H](C)C[C@@H]1O | inactive | 
OCC1CCC(CO)CC1 (stereo not given) | inactive | 
CC1(C)O[C@H]2CC(=O)OC[C@]23[C@H]2CC[C@@]4(C)[C@H](c5ccoc5)OC(=O)[C@H]5O[C@]54[C@]2(C)C(=O)C[C@@H]13 | inactive | 
CC(C)=CCC[C@@](C)(O)[C@H]1CC=C(C)CC1 | inactive | 
CC(C)=CCC/C(C)=C/COC=O | inactive | 
CCCC(=O)OCCC(C)CCC=C(C)C (stereo not given) | inactive | 
c1ccc(-c2nn[nH]n2)cc1 | inactive | 
CC(C)(C)NC[C@H](O)COc1cccc2c1CCCC2=O | inactive | 
